# Laboratory results taken from the supplement of paper PMC3414501.
# Where a name gives a salt, the structure may show the parent alone.
# System: S. cerevisiae AD1-9 (efflux-pump deficient), vegetative growth in YPD
# Test: growth sensitivity score (doubling time z-score vs DMSO controls); higher = slower growth, strongly negative scores also mark growth inhibition (complete suppression), active = hit call of the paper; in the data active = 2 or more and inactive = the rest
# How it was run: (§1)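 Optical density of Saccharomyces cerevisiae cultures in microtiter plates was followed every 15 min for 24 hours after seeding at an OD600 of 0.065. Eight solvent-only wells were run per experiment. Growth sensitivity scores were found by subtracting the solvent-only mean from the compound mean and dividing by the solvent-only standard deviation.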
row,SMILES,growth sensitivity score
1,"CCOC(=O)[C@H](CCc1ccccc1)N[C@@H](C)C(=O)N1[C@H](C(=O)O)C[C@@H]2CCC[C@@H]21 [Ramipril] (stock concentration (mM, diluted 1:100): 10)",2.05 (active)
2,"CO[C@H]1/C=C/O[C@@]2(C)Oc3c(C)c(O)c4c(c3C2=O)C2=NC3(CCN(CC(C)C)CC3)NC2=C(NC(=O)/C(C)=C\C=C\[C@H](C)[C@H](O)[C@@H](C)[C@@H](O)[C@@H](C)[C@H](OC(C)=O)[C@@H]1C)C4=O [Rifabutin] (stock concentration (mM, diluted 1:100): 10)",1.43 (inactive)
3,"COC(=O)C1=C(C)NC(C)=C(C(=O)OCC(C)C)C1c1ccccc1[N+](=O)[O-] (stereo not given) [Nisoldipine] (stock concentration (mM, diluted 1:100): 10)",89.2 (active)
4,"CC(C)(C)C(O)/C=C/c1ccc2c(c1)OCO2 (stereo not given) [Stiripentol] (stock concentration (mM, diluted 1:100): 10)",5.27 (active)
5,"COc1ccnc(C[S+]([O-])c2nc3cc(OC(F)F)ccc3[nH]2)c1OC (stereo not given) [Pantoprazole sodium] (stock concentration (mM, diluted 1:100): 10)",-2.1
6,"CC(C(O)c1ccc(O)cc1)N1CCC(Cc2ccccc2)CC1 (stereo not given) [Ifenprodil] (stock concentration (mM, diluted 1:100): 9.2)",44.9 (active)
7,"O=c1cnn([C@@H]2O[C@H](CO)[C@@H](O)[C@H]2O)c(=O)[nH]1 [6-Azauridine] (stock concentration (mM, diluted 1:100): 10)",0.13 (inactive)
8,"O=c1[nH]cnc2c1ncn2[C@H]1CC[C@@H](CO)O1 [Didanosine] (stock concentration (mM, diluted 1:100): 10.1)",-1.72 (inactive)
9,"CNC(=C[N+](=O)[O-])NCCSCc1csc(CN(C)C)n1 [Nizatidine] (stock concentration (mM, diluted 1:100): 10)",-0.22 (inactive)

# System: S. cerevisiae BY4741 (wild-type), vegetative growth in YPD
# Test: as above
# How it was run: as §1
row,SMILES,growth sensitivity score
1,"CN(C)CCc1c[nH]c2ccc(C[C@H]3COC(=O)N3)cc12 [Zolmitriptan] (stock concentration (mM, diluted 1:100): 10)",-0.77 (inactive)
2,"CCCCN1CCCC1CNC(=O)c1cc(C#N)c2ccccc2c1OC (stereo not given) [Nafadotride] (stock concentration (mM, diluted 1:100): 10)",-0.11 (inactive)
3,"CC(C)(C)NC(=O)[C@H]1CC[C@H]2[C@@H]3CC[C@H]4NC(=O)C=C[C@]4(C)[C@H]3CC[C@]12C [Finasteride] (stock concentration (mM, diluted 1:100): 10)",1.37 (inactive)
4,"OCc1cccnc1 [3-Pyridinemethanol] (stock concentration (mM, diluted 1:100): 10)",-1.12 (inactive)
5,"Nc1nc(Cl)nc2c1ncn2[C@H]1C[C@H](O)[C@@H](CO)O1 [2-Chloro-2-Deoxyadenosine] (stock concentration (mM, diluted 1:100): 10)",-0.67 (inactive)
6,"COc1ccc2cc([C@H](C)C(=O)O)ccc2c1 [Naproxen sodium] (stock concentration (mM, diluted 1:100): 10)",-0.72 (inactive)
7,"C#C[C@]1(O)CC[C@H]2[C@@H]3CCC4=CC(=O)CC[C@@H]4[C@H]3CC[C@@]21CC [Levonorgestrel] (stock concentration (mM, diluted 1:100): 10)",0.89 (inactive)
8,"OCc1cc(C(O)CNCCCCCCOCCCCc2ccccc2)ccc1O (stereo not given) [Salmeterol] (stock concentration (mM, diluted 1:100): 10)",3.81 (active)
9,"OCCN1C[C@H](O)[C@@H](O)[C@H](O)[C@H]1CO [Miglitol] (stock concentration (mM, diluted 1:100): 10)",-1.34 (inactive)
10,"COc1ccc(C2CNC(=O)C2)cc1OC1CCCC1 (stereo not given) [Rolipram] (stock concentration (mM, diluted 1:100): 10)",-0.71 (inactive)
11,"CC[C@@H]1C(=O)OC[C@@H]1Cc1cncn1C [Pilocarpine hydrochloride] (stock concentration (mM, diluted 1:100): 10)",0.72 (inactive)
